Rows were chosen to be rich in hits. Some 0.9% of all compounds tested hit in one or more screens of this group.
PPARg SRC1 recr = PPARgamma agonists recruiting SRC-1 coactivator, primary screen, biochemical | Peroxisome proliferator-activated receptor gamma (Homo sapiens), P37231 | PPARgamma-SRC-1 coactivator recruitment biochemical assay | activation, % at 8 µM | 200,000 tested, 0.41% active; in the data active = activation above about 19%;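 note: 0% = DMSO and 100% = reference agonist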
PPARg SRC-3 ag = PPARgamma agonists recruiting SRC-3 coactivator, primary screen, biochemical; Peroxisome proliferator-activated receptor gamma (Homo sapiens), P37231; biochemical PPARgamma/SRC-3 coactivator recruitment assay; activation, % at 8 µM; 200,000 tested, 0.26% active; AID 731, 2007; in the data active = activation above about 23%;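 note: 0% = DMSO and 100% = reference agonist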
PPARg SRC2 recr = agonists of PPARg-SRC-2 recruitment, primary screen, biochemical, HTS | Peroxisome proliferator-activated receptor gamma (Homo sapiens), P37231 | PPARgamma LBD-SRC-2 recruitment | activation, % at 8 µM | 200,000 tested, 0.34% active | AID 1032, 2008;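 note: 0% = vehicle and 100% = reference agonist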
SRC1 TRFRET art = TR-FRET detection interference compounds, primary screen, artefact control for PPARgamma SRC-1 recruitment agonists, biochemical, TR-FRET emission ratio; TR-FRET detection artefact counter-screen; active compounds read high; AID 1051, 2008; 99,000 tested, 0.34% active; TR-FRET ratio at 8 µM; in the data active = TR-FRET ratio above about 2300
SRC3 TRFRET art = TR-FRET detection interference compounds, artefact control for PPARgamma SRC-3 recruitment agonists, biochemical, TR-FRET ratio; TR-FRET artefact counter-screen, PPARgamma/SRC-3 format; active compounds read high; AID 1048, 2008; TR-FRET ratio at 8 µM; 99,000 tested, 0.39% active; in the data active = TR-FRET ratio above about 2000
SRC2 TRFRET art = TR-FRET signal artefacts, primary screen, artefact control for PPARgamma SRC-2 agonist project, biochemical. 200,000 tested, 0.4% active. TR-FRET ratio at 8 µM. TR-FRET artefact counter-screen; active compounds read high; in the data active = TR-FRET ratio above about 2000
PPARg SRC2 ag = agonists of PPARgamma SRC-2 coactivator recruitment, confirmation, biochemical, HTS | shares compounds with PPARg SRC-3 ag | biochemical SRC-2 recruitment by PPARgamma | activation, % at 8 µM | 790 tested, 52% active;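 note: 0% = vehicle alone and 100% = reference agonist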
PPARg SRC1 ag = PPARgamma agonists recruiting SRC-1 coactivator, confirmation, biochemical | shares compounds with PPARg SRC-3 ag | PPARgamma–SRC-1 coactivator recruitment biochemical assay | activation, % at 8 µM | 790 tested, 43% active | AID 1300, 2008; in the data active = activation above about 20%;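 note: 0% = vehicle wells and 100% = reference agonist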
PPARg SRC3 ag = PPARgamma-driven SRC-3 coactivator recruitment agonists, confirmation, biochemical. 790 tested, 29% active. biochemical PPARgamma-SRC-3 coactivator recruitment, agonist mode. activation, % at 8 µM. shares compounds with PPARg SRC-3 ag. AID 1301, 2008; in the data active = activation above about 24%;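 note: 0% = vehicle wells and 100% = reference agonist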
Numbers without * were called inactive; . = no result given. Cut-off read from the data, not from the text of the source, unless noted: active = activation above about 22%; inactive = the rest.

SMILES | PPARg SRC1 recr | PPARg SRC-3 ag | PPARg SRC2 recr | SRC1 TRFRET art | SRC3 TRFRET art | SRC2 TRFRET art | PPARg SRC2 ag | PPARg SRC1 ag | PPARg SRC3 ag
CCC(=Nc1ccc(N)cc1)C1=C(O)C(C(=O)OC)C(C)(C)CC1=O (configuration not stated) | 23* | 38* | 23* | . | . | 1785 | 1 | 4 | 6
Cn1c(=O)cc(SCC(=O)N2CCCC2)c2ccccc21 | 30* | 20 | 35* | 2601* | 2626* | 2431* | 37* | 24* | 26*
Cc1cc(=O)oc2c(C(=O)/C=C\c3cccs3)c(O)ccc12 | 2 | -3 | -1 | 1766 | 1335 | 1427 | . | . | .
CCNC(=O)COc1ccc(-c2ccccc2)cc1 | -3 | 11 | 6 | . | . | 1503 | . | . | .
CCn1c(=O)cc(SCC(=O)N(C)Cc2ccccc2)c2ccccc21 | 32* | 34* | 47* | . | . | 2336* | 42* | 28* | 27*
N#Cc1c(-c2ccco2)nc(SCc2ccc(F)cc2)[nH]c1=O | 20* | 39* | 45* | . | . | 2187* | 24* | 15 | 16
COCCCN1C(=O)C(O)=C(C(=O)c2ccco2)C1c1ccc(Br)cc1 (configuration not stated) | 14 | 22 | 22 | . | . | 1860 | . | . | .
CCCCOC(=O)C(C)Nc1n[nH]c(=S)[nH]c1=O (configuration not stated) | 14 | 26* | 21 | . | . | 1892 | 27* | 27* | 16
C(=N\Nc1nc2ccccc2[nH]1)/c1ccc2c(c1)OCO2 | 22* | 10 | 5 | 2193 | 1932 | 2021* | 12 | 17 | 9
Nc1cc(-c2ccc(Br)cc2)nn1S(=O)(=O)c1cccc2nsnc12 | -2 | 3 | -10 | . | . | 1674 | . | . | .
Nc1ccc2c(c1)C(=O)C(=O)c1ccccc1-2 | 22* | 29* | 32* | . | . | 1964 | 20 | 23* | 12
O=C(CSc1nnc(-c2csc3c2CCCC3)o1)Nc1ccccc1 | 3 | 2 | -6 | . | . | 1484 | . | . | .
CN(Cc1ccccc1)S(=O)(=O)c1ccc(Cl)nc1 | 6 | 12 | 3 | . | . | 1574 | . | . | .
O=C(Nc1cccc(S(=O)(=O)N2CCCCC2)c1)Nc1ccc(Cl)cc1Cl | 3 | 1 | -5 | 1794 | 1645 | 1491 | . | . | .
Cn1c(=O)cc(SCC(=O)NCCCN2CCOCC2)c2ccccc21 | 30* | 46* | 28* | . | . | 2011* | 13 | 8 | 9
CCN1CCN(C(=O)CSc2cc(=O)n(CC)c3ccccc23)CC1 | 23* | 41* | 44* | . | . | 2006* | 26* | 17 | 18
O=C(CSc1nc2scc(-c3ccco3)c2c(=O)n1-c1ccccc1)N1CCOCC1 | 23* | 37* | 35* | . | . | 2021* | 26* | 21* | 19
COc1ccc(C(=O)N[C@H](C(=O)NCC2CCCCC2)C(C)C)cc1 | 4 | -9 | 1 | . | . | 1539 | . | . | .
Cc1ccc(S(=O)(=O)c2nc(Nc3ccccc3)sc2Cl)cc1 | 13 | 6 | 8 | 1923 | 1658 | 1595 | . | . | .
O=C(NCCCCNC(=O)c1ccc(Cl)s1)c1ccc(Cl)s1 | 2 | -1 | 5 | . | . | 1432 | . | . | .
Cc1cc(=S)c2cccc(C)c2[nH]1 | 16 | 20 | 22* | 2464* | 2209* | 2155* | 2 | 3 | 2
O=C(CNC1CCCC1)Nc1ccc(N2CCCCCC2)cc1 | 20* | 6 | 8 | 1797 | 1650 | 1860 | 1 | 0 | 1
CC(C)N=C(NC#N)SCc1ccc(F)cc1 | 16 | 14 | 3 | . | . | 1728 | . | . | .
Cc1ccc(-c2nnc(NC3CCCCC3)c3ccccc23)cc1S(=O)(=O)N1CCN(C)CC1 | 2 | -1 | 5 | . | . | 1505 | . | . | .
COc1ccccc1CNC(=O)CCCOc1cc(=O)n(C)c2ccccc12 | 2 | 9 | 8 | . | . | 1525 | . | . | .
SMILES | PPARg SRC1 recr | PPARg SRC-3 ag | PPARg SRC2 recr | SRC1 TRFRET art | SRC3 TRFRET art | SRC2 TRFRET art | PPARg SRC2 ag | PPARg SRC1 ag | PPARg SRC3 ag
COc1ccc(-c2csc(NNC3=NCCCCC3)n2)cc1 | 3 | 5 | 7 | 1628 | 1498 | 1429 | . | . | .
COc1ccccc1C1Nc2cccc3cccc(c23)N1 | 19* | 11 | 19 | . | . | 1640 | 10 | 7 | 6
O=C1c2ccccc2-c2cccc(NS(=O)(=O)c3ccc(C(F)(F)F)cc3)c21 | 12 | 31* | 11 | . | . | 1656 | 24* | 22* | 14
FC(F)Oc1ccc(NC(=S)NCc2ccccc2)cc1 | -2 | -2 | -8 | 1600 | 1564 | 1417 | . | . | .
O=C(Nc1ccc(S(=O)(=O)Nc2ncccn2)cc1)c1ccc(Br)s1 | 13 | 37* | 22* | . | . | 2098* | 23* | 12 | 15
CCn1c(=S)[nH]c2c(c1=O)C(C)(C)Cc1ccccc1-2 | 44* | 28* | 33* | 3374* | 2752* | 2673* | 36* | 23* | 25*
Cc1cc(OCc2nc(-c3ccncc3)no2)cc(C)c1Cl | 0 | 2 | 3 | 1822 | 1846 | 1835 | . | . | .
CC1CCN(Cc2c(C(=O)O)nnn2-c2nonc2N)CC1 | 9 | 1 | -2 | 1696 | 1598 | 1722 | . | . | .
Cc1nc(-c2ccc([N+](=O)[O-])cc2)sc1C(=O)O | 8 | 2 | -5 | 1764 | 1591 | 1707 | . | . | .
O=C(Nc1ccccc1)c1cc2n(n1)C(C(F)(F)F)CC(C1CC1)N2 (configuration not stated) | 4 | 3 | 3 | 1631 | 1687 | 1520 | . | . | .
O=C(Nc1cccc(Cl)c1)Nc1ccccc1-n1ccnc1 | 9 | -1 | 4 | 2105 | 1471 | 1516 | . | . | .
COc1ccc(NC(C)C(=O)N/N=C/c2ccccc2OCc2cccc(Br)c2)cc1 (configuration not stated) | 22* | 37* | 8 | 1922 | 1450 | 1675 | 6 | 24* | 22
O=C(COC(=O)CSCc1ccccc1)NCc1ccccc1 | -6 | -3 | -3 | 1600 | 1456 | 1536 | . | . | .

High-throughput results as filed in PubChem.
